What all share (assay): DAPPL (digital affinity profiling via proximity ligation, sequencing); 10 mM Tris-HCl pH 7.5, 50 mM NaCl, 1 mM DTT, 4% glycerol, room temperature, 30 min; GST-TFs on glutathione beads, 16-mer random dsDNA library, 0.1% formaldehyde crosslink after washing; high values mean tight binding
For one experiment, the target named is T1, FEV (Homo sapiens, UniProt Q99581 1-238).
T1 sequence: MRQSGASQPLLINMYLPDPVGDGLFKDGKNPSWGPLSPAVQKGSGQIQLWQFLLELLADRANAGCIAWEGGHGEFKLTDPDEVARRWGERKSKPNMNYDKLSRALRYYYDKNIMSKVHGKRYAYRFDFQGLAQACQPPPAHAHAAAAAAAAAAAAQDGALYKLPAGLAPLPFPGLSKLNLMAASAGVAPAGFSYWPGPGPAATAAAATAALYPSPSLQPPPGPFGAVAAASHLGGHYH
Conditions: protein: recombinant; tags: N-terminal GST; dsDNA, one strand shown. An outline of the steps:
(§1)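 Each value of binding signal is a hexamer's read frequency for a factor divided by the same hexamer's frequency in the tag-only sample. Barcoded, bead-captured GST fusions of human transcription factors made in yeast were pooled with that sample and incubated with 200 nmole of a random double-stranded 16-mer DNA library in Tris/NaCl/DTT/glycerol buffer at room temperature for 30 min. Washing, 0.1% formaldehyde crosslinking, proximity ligation, PCR and Illumina NextSeq500 sequencing followed.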

Another experiment concerns the target ETV5 (Homo sapiens, UniProt P41161 1-510). Particulars: protein: recombinant; tags: N-terminal GST; dsDNA, one strand shown. Summed up: as §1
Another experiment has as its target HSF1 (Homo sapiens, UniProt Q00613 1-529). Conditions: protein: recombinant; tags: N-terminal GST; chain copies: 3; dsDNA, one strand shown. Summed up:
as §1

The next experiment has as its target T2, SPIC (Homo sapiens, UniProt Q8N5J4 1-248).
T2 sequence: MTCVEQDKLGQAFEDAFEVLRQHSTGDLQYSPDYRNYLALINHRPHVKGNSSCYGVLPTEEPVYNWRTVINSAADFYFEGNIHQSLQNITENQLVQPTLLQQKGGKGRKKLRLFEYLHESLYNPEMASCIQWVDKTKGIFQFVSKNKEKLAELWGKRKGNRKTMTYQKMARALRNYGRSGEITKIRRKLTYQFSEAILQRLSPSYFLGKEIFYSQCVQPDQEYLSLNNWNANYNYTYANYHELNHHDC
Particulars: protein: recombinant; tags: N-terminal GST; dsDNA, one strand shown. An outline of the steps:
as §1

In the next experiment the target is ELF4 (Homo sapiens, UniProt Q99607 1-663). Particulars: protein: recombinant; tags: N-terminal GST; dsDNA, one strand shown. An outline of the steps:
as §1

A further experiment concerns the target T3, ELK4 (Homo sapiens, UniProt P28324-2 1-405).
T3 sequence: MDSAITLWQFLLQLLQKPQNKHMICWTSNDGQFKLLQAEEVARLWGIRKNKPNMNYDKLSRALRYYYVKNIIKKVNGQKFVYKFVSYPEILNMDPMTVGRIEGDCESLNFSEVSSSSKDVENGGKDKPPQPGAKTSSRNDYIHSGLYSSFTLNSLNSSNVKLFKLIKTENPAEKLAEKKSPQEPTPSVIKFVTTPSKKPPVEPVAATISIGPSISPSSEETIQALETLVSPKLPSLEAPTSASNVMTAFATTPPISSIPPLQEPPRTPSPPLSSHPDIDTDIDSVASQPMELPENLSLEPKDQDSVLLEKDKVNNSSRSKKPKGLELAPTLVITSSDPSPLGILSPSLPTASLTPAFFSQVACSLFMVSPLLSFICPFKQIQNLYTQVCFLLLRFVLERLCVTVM
Particulars: protein: recombinant; tags: N-terminal GST; dsDNA, one strand shown. Summed up: as §1

The next experiment has as its target T4, ETV2 (Homo sapiens, UniProt O00321 1-342).
T4 sequence: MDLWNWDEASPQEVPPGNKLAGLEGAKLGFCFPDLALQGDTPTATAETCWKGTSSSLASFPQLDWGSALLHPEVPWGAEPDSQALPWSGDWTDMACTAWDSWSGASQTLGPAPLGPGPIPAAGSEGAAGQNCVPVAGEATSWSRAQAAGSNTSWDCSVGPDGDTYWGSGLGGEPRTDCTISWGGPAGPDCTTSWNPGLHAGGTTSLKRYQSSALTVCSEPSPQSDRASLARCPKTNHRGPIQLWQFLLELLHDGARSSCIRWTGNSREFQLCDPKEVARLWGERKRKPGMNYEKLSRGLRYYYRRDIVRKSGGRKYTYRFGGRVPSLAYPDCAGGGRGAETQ
Particulars: protein: recombinant; tags: N-terminal GST; dsDNA, one strand shown. Summed up:
as §1

A further experiment has as its target T5, ELF3 (Homo sapiens, UniProt P78545 1-371).
T5 sequence: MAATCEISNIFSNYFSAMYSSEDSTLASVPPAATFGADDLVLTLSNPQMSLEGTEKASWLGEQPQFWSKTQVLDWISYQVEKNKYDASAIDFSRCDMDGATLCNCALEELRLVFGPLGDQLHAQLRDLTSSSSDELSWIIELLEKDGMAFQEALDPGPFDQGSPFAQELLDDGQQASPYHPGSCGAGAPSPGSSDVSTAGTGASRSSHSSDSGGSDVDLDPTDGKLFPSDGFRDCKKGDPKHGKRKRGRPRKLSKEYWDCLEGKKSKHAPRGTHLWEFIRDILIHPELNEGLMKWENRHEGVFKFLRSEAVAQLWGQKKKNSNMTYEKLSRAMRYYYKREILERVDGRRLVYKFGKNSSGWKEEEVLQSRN
Particulars: protein: recombinant; tags: N-terminal GST; dsDNA, one strand shown. An outline of the steps:
as §1

The next experiment has as its target CRX (Homo sapiens, UniProt O43186 1-299). Particulars: protein: recombinant; tags: N-terminal GST; dsDNA, one strand shown. An outline of the steps: as §1
In the next experiment the target is ETV1 (Homo sapiens, UniProt P50549 1-477). Particulars: protein: recombinant; tags: N-terminal GST; dsDNA, one strand shown. An outline of the steps: as §1
ETV1, sequence (P50549 whole entry): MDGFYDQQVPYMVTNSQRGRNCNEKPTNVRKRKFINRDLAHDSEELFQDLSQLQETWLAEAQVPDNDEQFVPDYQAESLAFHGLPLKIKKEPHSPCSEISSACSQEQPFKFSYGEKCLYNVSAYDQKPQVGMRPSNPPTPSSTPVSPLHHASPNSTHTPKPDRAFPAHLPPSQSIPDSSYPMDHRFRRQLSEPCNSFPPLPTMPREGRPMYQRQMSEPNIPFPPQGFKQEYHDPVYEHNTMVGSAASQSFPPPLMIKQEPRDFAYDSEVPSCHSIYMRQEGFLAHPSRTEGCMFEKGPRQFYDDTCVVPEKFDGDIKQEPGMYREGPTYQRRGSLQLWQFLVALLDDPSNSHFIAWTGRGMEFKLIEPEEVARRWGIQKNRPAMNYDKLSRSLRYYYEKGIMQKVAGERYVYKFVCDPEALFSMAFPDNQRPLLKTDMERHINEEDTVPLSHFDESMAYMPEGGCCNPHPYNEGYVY
The next experiment deals with T6, ERF (Homo sapiens, UniProt P50548 1-548).
T6 sequence: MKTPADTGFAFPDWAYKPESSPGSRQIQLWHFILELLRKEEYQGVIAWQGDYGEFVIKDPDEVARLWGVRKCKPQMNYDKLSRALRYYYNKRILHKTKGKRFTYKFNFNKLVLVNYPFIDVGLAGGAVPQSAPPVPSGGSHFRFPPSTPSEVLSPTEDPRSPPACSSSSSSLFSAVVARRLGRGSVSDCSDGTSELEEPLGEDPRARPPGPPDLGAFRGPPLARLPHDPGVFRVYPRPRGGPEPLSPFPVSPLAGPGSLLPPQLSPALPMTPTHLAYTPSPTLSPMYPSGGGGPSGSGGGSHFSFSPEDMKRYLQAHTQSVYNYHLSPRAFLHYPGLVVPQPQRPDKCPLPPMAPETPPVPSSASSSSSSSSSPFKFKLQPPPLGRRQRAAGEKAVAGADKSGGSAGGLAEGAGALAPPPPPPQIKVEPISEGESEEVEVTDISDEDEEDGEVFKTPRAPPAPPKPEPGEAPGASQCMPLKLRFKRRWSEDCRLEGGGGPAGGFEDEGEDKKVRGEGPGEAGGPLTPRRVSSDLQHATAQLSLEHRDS
Particulars: protein: recombinant; tags: N-terminal GST; dsDNA, one strand shown. Summed up:
as §1

The next experiment deals with T7, ETV3L (Homo sapiens, UniProt Q6ZN32 1-361).
T7 sequence: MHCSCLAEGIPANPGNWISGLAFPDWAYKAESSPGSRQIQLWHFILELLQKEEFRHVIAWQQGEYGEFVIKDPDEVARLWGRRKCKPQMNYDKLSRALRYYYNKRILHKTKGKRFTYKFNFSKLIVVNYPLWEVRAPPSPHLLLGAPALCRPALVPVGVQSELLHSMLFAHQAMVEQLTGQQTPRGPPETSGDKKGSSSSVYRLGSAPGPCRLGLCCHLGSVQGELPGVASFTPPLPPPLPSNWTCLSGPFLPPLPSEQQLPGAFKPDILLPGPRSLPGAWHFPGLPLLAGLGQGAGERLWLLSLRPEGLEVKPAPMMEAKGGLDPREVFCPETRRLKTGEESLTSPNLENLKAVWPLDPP
Particulars: protein: recombinant; tags: N-terminal GST; dsDNA, one strand shown. An outline of the steps:
as §1

A further experiment concerns the target T8, ETS2 (Homo sapiens, UniProt P15036 1-469).
T8 sequence: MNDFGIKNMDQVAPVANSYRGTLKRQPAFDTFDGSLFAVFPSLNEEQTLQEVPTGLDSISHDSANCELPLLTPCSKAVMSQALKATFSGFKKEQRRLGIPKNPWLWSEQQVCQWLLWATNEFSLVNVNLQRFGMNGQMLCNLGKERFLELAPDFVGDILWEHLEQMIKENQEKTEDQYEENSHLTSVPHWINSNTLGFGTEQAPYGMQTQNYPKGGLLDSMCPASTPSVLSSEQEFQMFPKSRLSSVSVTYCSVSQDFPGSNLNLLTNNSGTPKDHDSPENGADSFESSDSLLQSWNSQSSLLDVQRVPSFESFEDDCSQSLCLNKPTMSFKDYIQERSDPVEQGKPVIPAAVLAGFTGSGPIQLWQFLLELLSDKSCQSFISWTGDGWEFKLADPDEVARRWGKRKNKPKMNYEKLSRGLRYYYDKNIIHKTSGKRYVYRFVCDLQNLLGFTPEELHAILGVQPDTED
Conditions: protein: recombinant; tags: N-terminal GST; dsDNA, one strand shown. Summed up: as §1

For a further experiment, the target named is T9, SPDEF (Homo sapiens, UniProt O95238 1-335).
T9 sequence: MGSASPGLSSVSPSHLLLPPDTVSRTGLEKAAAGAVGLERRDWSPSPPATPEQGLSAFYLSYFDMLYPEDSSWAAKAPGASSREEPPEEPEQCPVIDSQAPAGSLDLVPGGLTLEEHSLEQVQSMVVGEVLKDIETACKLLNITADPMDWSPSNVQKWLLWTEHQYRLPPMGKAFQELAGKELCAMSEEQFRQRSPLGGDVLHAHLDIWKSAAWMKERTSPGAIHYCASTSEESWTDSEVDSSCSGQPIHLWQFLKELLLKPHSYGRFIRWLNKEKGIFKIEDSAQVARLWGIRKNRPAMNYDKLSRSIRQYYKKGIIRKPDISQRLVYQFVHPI
Particulars: protein: recombinant; tags: N-terminal GST; dsDNA, one strand shown. An outline of the steps: as §1

The next experiment concerns the target T10, ETV7 (Homo sapiens, UniProt Q9Y603 1-341).
T10 sequence: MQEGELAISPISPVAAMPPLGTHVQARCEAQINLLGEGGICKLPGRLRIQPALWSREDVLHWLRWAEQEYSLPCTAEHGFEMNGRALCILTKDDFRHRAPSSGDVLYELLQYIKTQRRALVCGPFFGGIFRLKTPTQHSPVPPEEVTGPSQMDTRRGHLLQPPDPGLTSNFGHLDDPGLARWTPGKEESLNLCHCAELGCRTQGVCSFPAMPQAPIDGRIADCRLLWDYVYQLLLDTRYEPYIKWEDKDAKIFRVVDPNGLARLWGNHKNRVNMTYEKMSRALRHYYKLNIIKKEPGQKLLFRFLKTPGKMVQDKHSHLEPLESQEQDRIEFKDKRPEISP
Particulars: protein: recombinant; tags: N-terminal GST; dsDNA, one strand shown. An outline of the steps:
as §1

In another experiment the target is T11, ELF5 (Homo sapiens, UniProt Q9UKW6-2 1-255).
T11 sequence: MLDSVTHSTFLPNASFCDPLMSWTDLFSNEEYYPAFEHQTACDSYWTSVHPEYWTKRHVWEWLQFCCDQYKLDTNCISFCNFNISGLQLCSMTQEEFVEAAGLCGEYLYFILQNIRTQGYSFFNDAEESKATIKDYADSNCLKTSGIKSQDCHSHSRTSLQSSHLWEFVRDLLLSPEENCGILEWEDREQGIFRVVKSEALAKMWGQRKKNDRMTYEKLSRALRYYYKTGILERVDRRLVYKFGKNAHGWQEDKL
Particulars: protein: recombinant; tags: N-terminal GST; dsDNA, one strand shown. An outline of the steps: as §1

Another experiment addresses T12, ETV3 (Homo sapiens, UniProt P41162-2 1-143).
T12 sequence: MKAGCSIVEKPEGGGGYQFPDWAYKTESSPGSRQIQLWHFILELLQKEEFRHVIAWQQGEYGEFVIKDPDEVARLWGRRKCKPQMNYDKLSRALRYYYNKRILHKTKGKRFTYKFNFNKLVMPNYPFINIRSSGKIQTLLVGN
Conditions: protein: recombinant; tags: N-terminal GST; dsDNA, one strand shown. Summed up:
as §1

For another experiment, the target named is ETV6 (Homo sapiens, UniProt P41212 1-452). Conditions: protein: recombinant; tags: N-terminal GST; dsDNA, one strand shown. Summed up:
as §1

ETV6, sequence (P41212 whole entry): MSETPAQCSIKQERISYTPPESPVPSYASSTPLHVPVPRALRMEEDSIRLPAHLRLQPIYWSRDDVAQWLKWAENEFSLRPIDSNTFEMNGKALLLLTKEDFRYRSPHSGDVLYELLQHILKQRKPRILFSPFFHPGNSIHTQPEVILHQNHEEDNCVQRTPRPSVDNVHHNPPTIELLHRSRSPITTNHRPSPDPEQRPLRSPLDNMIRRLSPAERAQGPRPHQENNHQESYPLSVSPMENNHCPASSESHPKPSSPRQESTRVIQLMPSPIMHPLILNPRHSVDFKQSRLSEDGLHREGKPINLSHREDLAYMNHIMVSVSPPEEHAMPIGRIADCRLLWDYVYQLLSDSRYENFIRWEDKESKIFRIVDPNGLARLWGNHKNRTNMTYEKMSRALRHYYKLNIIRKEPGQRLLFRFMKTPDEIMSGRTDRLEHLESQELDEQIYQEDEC
ELF4, sequence (Q99607 whole entry): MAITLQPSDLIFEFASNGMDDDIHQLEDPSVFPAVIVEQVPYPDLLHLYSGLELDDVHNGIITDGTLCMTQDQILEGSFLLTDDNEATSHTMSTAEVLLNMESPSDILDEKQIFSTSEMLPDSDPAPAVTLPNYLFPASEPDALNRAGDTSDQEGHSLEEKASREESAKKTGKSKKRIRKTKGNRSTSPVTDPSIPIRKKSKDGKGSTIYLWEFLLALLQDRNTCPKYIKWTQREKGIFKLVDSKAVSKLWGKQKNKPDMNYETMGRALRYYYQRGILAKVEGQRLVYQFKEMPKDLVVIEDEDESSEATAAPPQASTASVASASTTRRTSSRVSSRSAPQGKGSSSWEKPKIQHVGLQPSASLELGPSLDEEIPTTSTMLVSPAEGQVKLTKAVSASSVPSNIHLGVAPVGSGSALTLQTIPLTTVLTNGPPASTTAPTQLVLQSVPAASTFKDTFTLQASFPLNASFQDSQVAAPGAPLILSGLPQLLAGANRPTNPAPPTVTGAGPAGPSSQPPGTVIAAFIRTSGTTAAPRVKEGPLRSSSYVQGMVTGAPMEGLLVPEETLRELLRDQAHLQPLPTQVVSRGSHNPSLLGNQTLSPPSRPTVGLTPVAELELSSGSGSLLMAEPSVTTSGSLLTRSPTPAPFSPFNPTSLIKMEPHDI
CRX, sequence (O43186 whole entry): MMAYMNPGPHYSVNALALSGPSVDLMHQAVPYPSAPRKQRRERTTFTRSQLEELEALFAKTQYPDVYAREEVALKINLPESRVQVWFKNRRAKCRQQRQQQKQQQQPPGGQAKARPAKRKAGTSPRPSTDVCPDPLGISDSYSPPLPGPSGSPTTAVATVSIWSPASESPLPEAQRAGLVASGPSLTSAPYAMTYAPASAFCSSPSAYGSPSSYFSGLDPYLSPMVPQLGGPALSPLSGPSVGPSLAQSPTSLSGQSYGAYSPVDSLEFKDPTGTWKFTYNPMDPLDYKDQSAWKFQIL
ETV5, sequence (P41161 whole entry): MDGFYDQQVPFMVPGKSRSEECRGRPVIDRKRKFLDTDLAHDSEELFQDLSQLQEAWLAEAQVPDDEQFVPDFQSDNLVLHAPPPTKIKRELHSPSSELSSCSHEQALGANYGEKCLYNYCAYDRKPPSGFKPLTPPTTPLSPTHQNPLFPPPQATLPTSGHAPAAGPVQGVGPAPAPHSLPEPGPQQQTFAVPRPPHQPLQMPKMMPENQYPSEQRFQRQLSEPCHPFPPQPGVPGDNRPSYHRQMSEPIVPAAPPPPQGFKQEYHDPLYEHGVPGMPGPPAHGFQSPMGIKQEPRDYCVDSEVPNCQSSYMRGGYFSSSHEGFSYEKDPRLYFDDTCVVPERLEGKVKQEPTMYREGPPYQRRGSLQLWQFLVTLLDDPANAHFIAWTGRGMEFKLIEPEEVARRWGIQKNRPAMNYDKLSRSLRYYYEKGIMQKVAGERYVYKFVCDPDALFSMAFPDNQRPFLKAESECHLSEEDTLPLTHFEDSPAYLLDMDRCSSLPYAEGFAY
HSF1, sequence (Q00613 whole entry): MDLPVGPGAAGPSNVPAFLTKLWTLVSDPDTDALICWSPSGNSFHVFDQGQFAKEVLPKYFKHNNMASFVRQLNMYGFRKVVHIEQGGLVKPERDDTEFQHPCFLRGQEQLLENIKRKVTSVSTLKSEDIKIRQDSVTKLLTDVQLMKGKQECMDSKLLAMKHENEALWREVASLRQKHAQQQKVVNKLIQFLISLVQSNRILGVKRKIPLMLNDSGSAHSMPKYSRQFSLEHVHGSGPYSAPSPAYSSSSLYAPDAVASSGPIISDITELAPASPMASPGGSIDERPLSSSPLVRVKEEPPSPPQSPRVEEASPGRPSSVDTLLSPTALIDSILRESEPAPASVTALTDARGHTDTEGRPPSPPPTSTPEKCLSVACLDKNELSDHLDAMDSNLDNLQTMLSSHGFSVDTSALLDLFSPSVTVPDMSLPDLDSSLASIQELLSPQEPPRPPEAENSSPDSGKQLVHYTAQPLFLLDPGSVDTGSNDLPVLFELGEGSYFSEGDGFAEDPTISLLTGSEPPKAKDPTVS

Consider TGGGAT, for which the binding signal is 1.18 fold enrichment (6-mer frequency, TF over GST control) in the experiment with FEV; 1.19 fold enrichment (6-mer frequency, TF over GST control) with ETV5; 1.47 fold enrichment (6-mer frequency, TF over GST control) in the experiment with HSF1; 1.17 fold enrichment (6-mer frequency, TF over GST control) with SPIC; 1.2 fold enrichment (6-mer frequency, TF over GST control) with ELF4; 1.39 fold enrichment (6-mer frequency, TF over GST control) with ELK4. For the same sequence, the binding signal was 1.14 fold enrichment (6-mer frequency, TF over GST control) with ETV2; 1.12 fold enrichment (6-mer frequency, TF over GST control) with ELF3; 1.9 fold enrichment (6-mer frequency, TF over GST control) with CRX; 1.25 fold enrichment (6-mer frequency, TF over GST control) in the experiment with ETV1; 1.05 fold enrichment (6-mer frequency, TF over GST control) with ERF; 1.15 fold enrichment (6-mer frequency, TF over GST control) in the experiment with ETV3L. For the same sequence, the binding signal with ETS2 was 1.17 fold enrichment (6-mer frequency, TF over GST control); with SPDEF it was 1.17 fold enrichment (6-mer frequency, TF over GST control); with ETV7 it was 1.15 fold enrichment (6-mer frequency, TF over GST control); with ELF5 it was 1.2 fold enrichment (6-mer frequency, TF over GST control); with ETV3 it was 1.18 fold enrichment (6-mer frequency, TF over GST control); in the experiment with ETV6, 1.23 fold enrichment (6-mer frequency, TF over GST control).

The values above are taken from article PMC7862700, “An all-to-all approach to the identification of sequence-specific readers for epigenetic DNA modifications on cytosine”.
